Rows were chosen to be rich in hits. Some 10% of all compounds tested hit in one or more screens of this group.
HPGD block = blocks human HPGD enzyme activity | AID 894 | hit rate 4.3% among 150,000 | Potency, µM, actives largely listed as inhibitors | purified HPGD, NADH fluorescence kinetic, PGE2 substrate
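20 nM HPGD preincubated 15 min at room temperature with compound in 50 mM Tris-HCl pH 8, 0.01% Tween 20. Started with 1 mM NAD+ and 30 uM prostaglandin E2; NADH fluorescence (360/450 nm) read 5 times over 30-s intervals, last minus first.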
PNC inhibitor = perinucleolar compartment assembly inhibition. PC3M PTB-GFP, PNC prevalence imaging, 16 h; stronger effect = lower value. activity change (PNC), negative = inhibition, % at 10 µM. hit rate 3.1% among 140,000. AID 2417;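 active = readout at or below -70, meaning at least 70% loss of cells showing the perinucleolar compartment, a nuclear body marking cancer cells; inconclusive = readout between -30 and a set limit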
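PC3M cells stably expressing PTB-GFP, 750–1000 cells/well, treated 16 h at 37 °C with compound (23 nl of library stock), in duplicate. After paraformaldehyde fixation and Hoechst stain, imaged at 20x; PNC prevalence scored by image analysis.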
LMNA splice mod = LMNA splicing modulation. Potency, µM (titrated, usually from 46.1 µM), hits mostly inhibitors. hit rate 0.01% among 200,000. HeLa LMNA splicing GFP/RFP minigene ratio, 48 h; active = well fitted inhibition curve with a large enough effect in the signal ratio, with a control signal flat, not every such curve was filed as active; inconclusive = small, poorly fitted or top-dose-only effect, or effect the other way, or a change in a side signal; the % refers to the signal ratio
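Read-out is the ratio of GFP to DsRed2 object intensity, acquired by 488 nm laser-scanning cytometry on HeLa lamin A-EGFP minigene reporter cells. Compound incubation 48 hrs at 37 °C in Opti-MEM with 2% FBS; DMSO 0.5% final.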
ALDH1A1 inh = ALDH1A1 (human) enzyme inhibition. P00352. Purified ALDH1A1, NADH fluorescence, propionaldehyde substrate. Potency, µM (doses to about 75.3 µM), hits mostly inhibitors. hit rate 7.3% among 220,000. AID 1030
12-hLO inh = blocks human 12-lipoxygenase activity; P18054; purified 12-hLO, xylenol orange hydroperoxide absorbance; Potency, µM (series often up to 57.1 µM), hits mostly inhibitors; hit rate 0.12% among 150,000; active = well fitted inhibition curve with a large enough effect; inconclusive = small, poorly fitted or top-dose-only effect; note: nearly all actives have a fitted effect of over 55% in size
Target sequence (P18054 whole entry, looked up): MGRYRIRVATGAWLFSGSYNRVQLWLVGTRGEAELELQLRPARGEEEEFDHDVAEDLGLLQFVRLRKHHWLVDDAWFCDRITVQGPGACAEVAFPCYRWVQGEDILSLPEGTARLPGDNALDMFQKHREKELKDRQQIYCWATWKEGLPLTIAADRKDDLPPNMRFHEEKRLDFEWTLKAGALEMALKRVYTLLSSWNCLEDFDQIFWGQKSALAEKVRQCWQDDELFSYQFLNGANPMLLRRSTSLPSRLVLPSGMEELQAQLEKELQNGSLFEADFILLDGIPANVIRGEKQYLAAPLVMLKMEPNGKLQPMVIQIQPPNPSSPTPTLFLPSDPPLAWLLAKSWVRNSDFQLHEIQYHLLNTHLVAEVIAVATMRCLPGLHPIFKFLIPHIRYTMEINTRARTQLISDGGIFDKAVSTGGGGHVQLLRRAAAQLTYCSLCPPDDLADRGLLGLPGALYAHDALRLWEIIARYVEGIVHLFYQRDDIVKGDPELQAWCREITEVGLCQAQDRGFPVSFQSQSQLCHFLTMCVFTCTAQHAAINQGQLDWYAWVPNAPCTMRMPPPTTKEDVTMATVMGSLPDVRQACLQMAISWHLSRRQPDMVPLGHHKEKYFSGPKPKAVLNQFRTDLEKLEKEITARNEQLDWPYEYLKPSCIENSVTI
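Purified human 12hLO (150 nM final) was preincubated with compounds for 15 min at room temperature in 25 mM Hepes pH 7.0, 0.01% Triton X-100, then reacted with 40 uM arachidonic acid for 30 min. Hydroperoxide was detected with ferrous iron/xylenol orange.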
Numbers stand for hits; 0 = inactive; ? = inconclusive; - = not tested or not shown; [ ] = dose if it differs, or a comment. Unless noted, calls come from the whole dose curve; as a rule, active = well fitted inhibition curve with a large enough effect (not every such curve was filed as active); inconclusive = small, poorly fitted or top-dose-only effect, or another doubt; inactive = no such curve, though single readings can be large or run the other way.

SMILES | HPGD block | PNC inhibitor | LMNA splice mod | ALDH1A1 inh | 12-hLO inh
CN(C)c1ccc(/C=N/NC(=O)c2nonc2N)cc1[N+](=O)[O-] | - | - | 0 | 2µM | -
Nc1cccnc1Sc1ccc([N+](=O)[O-])cn1 | 10µM | 0 | 0 | ? | 0
COc1ccc(/C=N/Nc2ccccc2)cc1Cn1nc(C)c([N+](=O)[O-])c1C | 0 | -98 | 0 | 0 | 0
O=C1CN(C(=O)c2ccc(Br)o2)C(c2ccc(F)cc2)c2cc(Cl)ccc2N1 (stereo unspecified) | 0 | ? | 0 | 22µM | 0
CC1CCN(S(=O)(=O)c2ccc3c(c2)oc(=O)n3CC(=O)N2c3ccccc3CC2C)CC1 (stereo unspecified) | 0 | 0 | 0 | 0 | 0
Cc1ccc(Cc2nc3ccccc3nc2SCC(=O)NCCC(C)C)cc1 | - | - | 0 | - | -
CC1CCC(C(C)C)C(OCC(O)CN2CCOCC2)C1 (stereo unspecified) | 0 | -110 | 0 | 0 | 0
CCCC12CN3CC(C)(CN(C1)C3c1ccc3c(c1)OCO3)C2=O (stereo unspecified) | 0 | 0 | 0 | 2µM | 0
O=C(CSc1nnc(Cc2cccs2)n1-c1ccccc1)Nc1ccc2c(c1)OCCO2 | 0 | 0 | 0 | 7.9µM | 0
CC(C)NC(=O)CSCc1c(F)cccc1Cl | 16µM | 0 | 0 | ? | 0
Cc1ccc(Nc2c([N+](=O)[O-])cc(C(=O)N3CC(=O)Nc4ccccc43)cc2[N+](=O)[O-])c(C)c1 | 15.8µM | 0 | 0[0.0737 µM] | 0 | 0
C[C@@H](C(=O)NCc1ccc(C(F)(F)F)nc1)[C@H]1C[C@]1(C)[C@H](NC(=O)OCc1ccccc1)c1ccccc1 | 0 | - | - | ? | 0
COc1ccc(-c2cccc(NS(=O)(=O)c3cccs3)c2)nn1 | - | - | 0 | - | -
COC(=O)c1ccc2c(=O)n(CCO)c(=S)[nH]c2c1 | 0 | ? | 0 | 0 | 0
COc1ccc(NC(=O)c2nc(S(C)(=O)=O)ncc2N(Cc2ccc(C)cc2)Cc2ccco2)cc1Cl | - | - | 0 | - | -
O=C(NC1CCCC1)C(c1cccnc1)N(C(=O)c1csnn1)C1CCCC1 (stereo unspecified) | 0 | 0 | 0 | ? | 0
COc1ccc(C2C(=O)N(C3CCCCCC3)CC(=O)N2Cc2ccc(C)cc2)cc1 (stereo unspecified) | - | - | 0 | - | -
CC1CCC(C(C)C)C(OC(=O)CSc2nccc(=O)[nH]2)C1 (stereo unspecified) | 0 | 0 | 0 | 25µM | 0
CCOc1ccc(CNc2ccc(CNc3ncn[nH]3)cc2)cc1 | - | - | - | 0 | -
Cc1ccc(C(=O)OCc2cc3ccccc3[nH]c2=O)cc1 | 0 | 0 | 0 | 0 | 0
CCCCNS(=O)(=O)c1ccc2nc(-c3cccnc3)cc(C(=O)NCCCOC(C)C)c2c1 | - | - | 0 | - | -
COc1ccc(Oc2ncc3nc(-c4ccc(OC)cc4)c(=O)n(Cc4cccs4)c3n2)cc1 | 0 | - | - | ? | 0
CCC(=O)OC1=C(C(C)=O)N(Cc2ccccc2)S(=O)(=O)c2ccccc21 | - | - | 0 | - | -
COc1nc2ccccc2c(=O)n1OCC(C)C | 0 | -82 | 0 | 14µM | 0
Cc1ccc(NC(=O)c2cc3c(s2)CCC3)cc1S(=O)(=O)N1CCOCC1 | 0 | 0 | ? | 1.1µM | 0
SMILES | HPGD block | PNC inhibitor | LMNA splice mod | ALDH1A1 inh | 12-hLO inh
CCCCCC(=O)NC(=S)Nc1ccc(N2CCOCC2)cc1 | 0 | 0 | 0 | ? | 0
C[C@@H](C1[C@@H](O)CC2C3C=CC4C[C@@H](O)CC[C@]4(C)[C@H]3CC[C@@]21C)[C@@H]1CCCCN1 (stereo partly specified) | 0 | - | - | 0 | -
Cc1nn(-c2ccccc2)c(N)c1Sc1ccc([N+](=O)[O-])cc1 | 20µM | ? | ? | 1.4µM | 0
O=C(O)c1ccc(NC2=C(N3CCOCC3)C(=O)c3ccccc3C2=O)cc1 | 0 | ? | 0 | 18.9µM | 0
O=c1c2ccccc2nc(-c2ccccc2)n1/N=C/c1ccc([N+](=O)[O-])cc1 | 0 | 0 | 0 | 0 | 0
COc1ccc(CCNC(=O)C2CCN(S(C)(=O)=O)CC2)cc1 | 0 | 0 | 0 | 16µM | 0
CS(=O)(=O)n1nc(-c2ccc(Cl)cc2)nc1N | - | - | 0 | 0 | -
Cc1cc(OCC(=O)N2CCc3ccccc3C2)c2c(-c3ccccc3)cc(=O)oc2c1 | 0 | ? | 0 | 14µM | 0
Cc1ccccc1N(CC(=O)N1CCOCC1)S(C)(=O)=O | - | - | 0 | ? | -
CCOc1ccc2nc(SC3CC(=O)N(c4ccc(OC)cc4)C3=O)sc2c1 (stereo unspecified) | 0 | 0 | ? | 16µM | 0
Cc1cc2nc(CS(=O)(=O)c3ccccc3)cc(=O)n2[nH]1 | - | - | 0 | 0 | -
CC(C)OCC(O)CSc1ccccn1 (stereo unspecified) | 18µM | 0 | 0 | 0 | 0
CS(=O)(=O)c1cc([N+](=O)[O-])c(Sc2nc3ccccc3[nH]2)c([N+](=O)[O-])c1 | 3.5µM | ? | ? | 8.9µM | ?
COc1ccc(CCNC(=O)c2c(C)oc3ncnc(N4CCOCC4)c23)c(OC)c1 | - | - | 0 | - | -
COc1cc(C2=N/C(=C\c3ccccc3)C(=O)O2)cc(OC)c1OC | 0 | - | - | ? | -
O=c1cc(-c2cccc(O)c2O)oc2ccccc12 | 15.8µM | - | - | 0 | ?
Cc1ccc(S(=O)(=O)Nc2ccc(NC(=O)c3cccs3)cc2)cc1 | - | - | ? | 28µM | -
O=c1cc(-c2ccccc2)[nH]c2cc(Cl)ccc12 | 0 | -119 | ? | 0 | 0[0.00818 µM]
CN(C)S(=O)(=O)c1cc(NC(=O)CN2CCN(c3ccc(O)cc3)CC2)ccc1Cl | - | - | 0[9.22 µM] | 13µM | -
CCN(CC)C1=N/C(=C\c2ccc(OC)cc2)C(=O)N1c1ccccc1 | 0 | 0 | ? | ? | 0
O=C(COc1ccccc1)NCC(=O)N/N=C/c1ccco1 | ? | -121 | ? | 12µM | 0
COCCn1c(C)cc(C2=NNC(=Nc3ccc(Cl)cc3Cl)SC2)c1C | 0 | ? | 0 | 25µM | 0
Nc1cc2c(cc1O)CCCC2 | - | - | - | 2.2µM | -
COc1ccc(CCNC(=O)Cn2cc(S(=O)(=O)Cc3ccc(F)cc3)c3ccccc32)cc1OC | - | - | 0 | - | -
O=C(CSCc1ccc(Cl)cc1)NCCSCc1ccco1 | - | - | - | 11µM | -
SMILES | HPGD block | PNC inhibitor | LMNA splice mod | ALDH1A1 inh | 12-hLO inh
O=C(Nc1cccc(F)c1)C1CCN(c2nnnn2-c2ccccc2)CC1 | 0 | ? | ? | 22µM | 0
CC(C)(C)NC(=O)CCc1ncc(C(F)(F)F)cc1Cl | - | - | 0 | 0 | -
CC(=N)C1=C(O)CC(C)(C)CC1=O | 0 | 0 | 0 | ? | 0
N#Cc1c(-n2cccc2C=O)sc2c1CCCC2 | - | - | - | 32µM | -
Cc1ccc(/C=C/C(=O)Nc2nnc(C)s2)o1 | ? | 0 | 0 | ? | 0
COc1ccc(C(=O)CSc2nnc(-c3ccco3)n2C)cc1 | 0 | 0 | 0 | ? | 0
Cc1nc(Nc2nc(CSc3nc4ccccc4[nH]3)cc(=O)[nH]2)nc2ccccc12 | 0 | -96.6 | ? | 0 | 0
CN(C)c1ccc(N/C=C/C(=O)c2ccco2)cc1 | 35µM | ? | 0 | 28µM | 0
O=C(/C=N/O)Nc1cccnc1 | 0 | -100 | 0 | 0 | 0

Screens deposited in PubChem by National Center for Advancing Translational Sciences (NCATS).
